Consider 17 molecules from PubChem BioAssay (NCATS).

Results filed as inconclusive are left out. Values without a mark were called inactive. Active and inactive are the calls of the source. Calls come from the whole dose curve; as a rule, active = well fitted curve in the direction sought with a large enough effect; inconclusive = small, poorly fitted or top-dose-only effect, or another doubt; inactive = no such curve, though single readings can be large; an effect the other way counts as inactive or inconclusive.

Test [1] is described as follows: P-glycoprotein substrates identified in KB-3-1 adenocarcinoma cell line, qHTS therapeutic library screen (AID 1346986). Note: nearly all actives have a fitted effect of over 60% in size. Conditions: KB-3-1 parental cells viability, CellTiter-Glo, 72 h; series mostly up to 44.5 µM. Put shortly:
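KB-3-1 parental and colchicine-selected P-gp-overexpressing KB-8-5-11 cells (colchicine omitted during assay), 500 cells/well, dosed in dose-response for 72 h at 37 °C; CellTiter-Glo luminescence. Cytotoxic: curve class -1.1 to -2.4, max response >50%, AC50 < 10 uM.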

The nature of test [2]: P-glycoprotein substrates identified in KB-8-5-11 adenocarcinoma cell line, qHTS therapeutic library screen (AID 1346987). Note: nearly all actives have a fitted effect of over 65% in size. Conditions: KB-8-5-11 (P-gp overexpressing) viability, CellTiter-Glo, 72 h; series mostly up to 44.5 µM. Put shortly: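 Steps: plate 500 KB-8-5-11 cells/well in DMEM + 10% FCS (colchicine removed); pin compounds in dose-response; incubate 72 h, 37 degree C, 5% CO2; add CellTiter-Glo, 5 min; read luminescence.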

Test [3] concerns Zika virus NS2B-NS3 protease (unlinked complex). Briefly: Primary screen GU Rhodamine qHTS for Zika virus inhibitors: Unlinked NS2B-NS3 protease assay (AID 1347159). For activity change, negative = inhibition: % is set by controls: 0 for no effect and ±100 for the full control effect. Note: nearly all actives have a fitted effect of over 60% in size. Note: potency is the fitted concentration of half-maximal effect. Conditions: Recombinant ZIKV NS2B-NS3 protease, Rhodamine110 substrate fluorescence; series mostly up to 107 µM. Put shortly: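 Noncovalent NS2B hydrophilic domain–NS3 protease domain complex (25 nM) preincubated 15 min at room temperature with compounds (up to 114 microM) in 10 mM Tris-HCl pH 8.0, 0.01% Tween 20; 1.5 microM Rhodamine110 substrate added, fluorescence change over 15 min fitted to Hill equation.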

The test system of test [4] is Zika virus NS2B-NS3 protease (linked construct). Description: Primary screen NINDS Rhodamine qHTS for Zika virus inhibitors (AID 1347160). For activity change, negative = inhibition: % is set by controls: 0 for no effect and ±100 for the full control effect. Note: nearly all actives have a fitted effect of over 55% in size. Note: potency is the fitted concentration of half-maximal effect. Conditions: purified NS2B-NS3 protease, Rhodamine110 substrate fluorescence; series mostly up to 33.1 µM. A digest of the protocol: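 Purified linked NS2B-NS3 protease (NS2B hydrophilic domain joined to NS3 protease by flexible linker), 25 nM in 10 mM Tris-HCl pH 8.0, 0.01% Tween 20. Compounds titrated, 15 min preincubation at room temperature; 1.5 microM Rhodamine110 substrate, FITC fluorescence change over 15 min.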

As for `CC1(C)COC(=O)[C@@H]1O[C@@H]1O[C@H](CO)[C@@H](O)[C@H](O)[C@H]1O`, the Potency entry in test [1], in test [2], in test [3] and in test [4] was “inactive” throughout.
For `C=C(CCO[C@@H]1O[C@H](CO)[C@@H](O)[C@H](O)[C@H]1O)C(=O)O`, the Potency result in test [1], in test [2], in test [3] and in test [4] was “inactive” in each case.
As for `CC1OC(O[C@@H]2[C@H](O)[C@@H](OC3OC(CO)C(O)C(O)C3O)[C@H](OC(=O)[C@]34CCC(C)(C)C[C@H]3C3=CCC5[C@@]6(C)CC[C@H](O[C@@H]7O[C@H](C(=O)O)[C@@H](O)[C@H](O[C@@H]8OC[C@@H](O)[C@H](O)[C@H]8O)[C@H]7O[C@@H]7O[C@H](CO)[C@H](O)[C@H](O)[C@H]7O)[C@@](C)(C=O)C6CC[C@@]5(C)[C@]3(C)C[C@H]4O)O[C@@H]2C)C(O)C(O)C1OC1OCC(O)C(O)C1O` (stereo partly drawn), the outcome in test [1] and in test [2] was “inactive [at 5.11 µM]” in each case. The activity change, negative = inhibition in test [3] is 87.6% [at 19.1 µM]. Further, in test [4], the Potency entry was “inactive”.
Regarding H-DPPDPDRFYGMM-NH2, the Potency result in test [1], in test [2], in test [3] and in test [4] was “inactive” throughout.
Take `COc1cc(/C=C/C(=O)OCC2OC(OC3(CO)OC(CO)C(O)C3O)C(O)C(O)C2O)ccc1O` (stereo not drawn): the Potency entry in test [1], in test [2], in test [3] and in test [4] was “inactive” in each case.
For the molecule `COC(=O)[C@H](Cc1ccc([N+](=O)[O-])cc1)NC(=O)c1cccc2ccccc12`, the Potency entry in test [1], in test [2], in test [3] and in test [4] was “inactive” throughout.
`COC(=O)C1=CO[C@@H](O[C@@H]2O[C@H](CO)[C@@H](O)[C@H](O)[C@H]2O)[C@@H]2C(CO)=CC[C@H]12`: the Potency entry in test [1], in test [2], in test [3] and in test [4] was “inactive” in each case.
With `CC1(C)CCCC2(C)c3c4c(c(=O)oc(=O)c3=CCC12)=CCC1C(C)(C)CCCC41C` (stereo not drawn), the Potency result in test [1], in test [2], in test [3] and in test [4] was “inactive” throughout.
In the case of `CC(=O)O[C@@H]1CC2C(C)(C)C(=O)C=C[C@]2(C)C2CC[C@]3(C)C(=CC(=O)[C@@H]3c3ccoc3)[C@@]21C` (stereo partly drawn), the Potency result in test [1], in test [2], in test [3] and in test [4] was “inactive” in each case.
As for `CC(=O)OC1C(C)C2C(OC3OC(CO)C(O)C(O)C3O)OC=C(C(=O)O)C2C1OC(=O)c1ccccc1` (stereo not drawn), the Potency result in test [1], in test [2], in test [3] and in test [4] was “inactive” throughout.
For the molecule `O=C(c1c2ccccc2cc2ccccc12)N1CCC(N2CCC[C@@H](C(=O)N3CCOCC3)C2)CC1`, the Potency entry in test [1], in test [2], in test [3] and in test [4] was “inactive” each time.
Take `CCC(=O)OCC(=O)[C@@]1(OC(=O)CC)[C@@H](C)C[C@H]2[C@@H]3CCC4=CC(=O)C=C[C@]4(C)[C@@]3(F)[C@@H](O)C[C@@]21C`: the Potency result in test [1], in test [2], in test [3] and in test [4] was “inactive” in each case.
With `O=C(COCC(=O)N1CCN(C(c2ccccc2)c2ccccc2)CC1)Nc1ccc(Cl)cc1C(=O)O`, the Potency result in test [1] and in test [2] was “inactive” throughout. Further, the Potency in test [3] is 11.2 µM (active); in test [4] it was 12.6 µM (active).
For the molecule `CC/C=C/C(O)C(O)C1=C(C)C(=O)C2(O1)C(=O)NC(OC)(C(=O)c1ccccc1)C2O` (stereo not drawn), the Potency entry in test [1], in test [2], in test [3] and in test [4] was “inactive” each time.
`Cc1c(O)cc2c(c1O)COC1(O)CCCOC21` (stereo not drawn): the Potency entry in test [1], in test [2], in test [3] and in test [4] was “inactive” in each case.
Consider `Cc1cn(-c2cc(NC(=O)c3ccc(C)c(Nc4nccc(-c5cnccn5)n4)c3)cc(C(F)(F)F)c2)cn1`, for which the Potency result in test [1], in test [2], in test [3] and in test [4] was “inactive” throughout.
In the case of `CC(=O)OCC1OC(O[C@H]2CC[C@@]3(C)C(CC[C@]4(C)C3CC=C3[C@@H]5CC(C)(C)CC[C@]5(C(=O)O)CC[C@]34C)[C@]2(C)CO)C(O)C(O)C1OC1OC(C)C(O)C(OC2OCC(O)C(O)C2O)C1O` (stereo partly drawn), the outcome in test [1] and in test [2] was “inactive [at 9.29 µM]” in each case. In addition, the Potency entry in test [3] and in test [4] was “inactive” in each case.
